# Screens as filed in PubChem.
# TDP1 inh = qHTS Assay for Inhibitors of Tyrosyl-DNA Phosphodiesterase (TDP1) | recombinant TDP1, AlphaScreen DNA substrate cleavage | actives 0.28% (n = 350,000) | AID 485290, 2010 | Potency, µM (highest dose often 130 µM), inactives show at the top dose activity change, negative = inhibition, most hits filed as inhibitors | Tyrosyl-DNA phosphodiesterase 1 (Homo sapiens), Q9NUW8; note: % is set by controls: 0 for no effect and ±100 for the full control effect; nearly all actives have a fitted effect of over 40% in size
#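 Steps: enzyme plus compound, 15 min RT; add biotin/phosphotyrosine-FITC oligonucleotide (15 nM final), react 5 min; add donor/acceptor beads (10 ug/ml final), 10 min; read AlphaScreen. Tdp1 at 1 nM final.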
# EPAC1 agonist = qHTS for Agonist of cAMP-regulated guanine nucleotide exchange factor 3 (EPAC1): primary screen; Rap guanine nucleotide exchange factor 3 (Homo sapiens), O95398; actives 0.073% (n = 360,000); Potency, µM (series often up to 154 µM), for inactives: at the top dose activation, hits mostly activators; EPAC1 agonist qHTS, biochemical assay; response scale: 100% = response to 6.5 mM cAMP; AID 720707, 2013; note: nearly all actives have a fitted effect of over 60% in size
# Target sequence (O95398 whole entry, looked up): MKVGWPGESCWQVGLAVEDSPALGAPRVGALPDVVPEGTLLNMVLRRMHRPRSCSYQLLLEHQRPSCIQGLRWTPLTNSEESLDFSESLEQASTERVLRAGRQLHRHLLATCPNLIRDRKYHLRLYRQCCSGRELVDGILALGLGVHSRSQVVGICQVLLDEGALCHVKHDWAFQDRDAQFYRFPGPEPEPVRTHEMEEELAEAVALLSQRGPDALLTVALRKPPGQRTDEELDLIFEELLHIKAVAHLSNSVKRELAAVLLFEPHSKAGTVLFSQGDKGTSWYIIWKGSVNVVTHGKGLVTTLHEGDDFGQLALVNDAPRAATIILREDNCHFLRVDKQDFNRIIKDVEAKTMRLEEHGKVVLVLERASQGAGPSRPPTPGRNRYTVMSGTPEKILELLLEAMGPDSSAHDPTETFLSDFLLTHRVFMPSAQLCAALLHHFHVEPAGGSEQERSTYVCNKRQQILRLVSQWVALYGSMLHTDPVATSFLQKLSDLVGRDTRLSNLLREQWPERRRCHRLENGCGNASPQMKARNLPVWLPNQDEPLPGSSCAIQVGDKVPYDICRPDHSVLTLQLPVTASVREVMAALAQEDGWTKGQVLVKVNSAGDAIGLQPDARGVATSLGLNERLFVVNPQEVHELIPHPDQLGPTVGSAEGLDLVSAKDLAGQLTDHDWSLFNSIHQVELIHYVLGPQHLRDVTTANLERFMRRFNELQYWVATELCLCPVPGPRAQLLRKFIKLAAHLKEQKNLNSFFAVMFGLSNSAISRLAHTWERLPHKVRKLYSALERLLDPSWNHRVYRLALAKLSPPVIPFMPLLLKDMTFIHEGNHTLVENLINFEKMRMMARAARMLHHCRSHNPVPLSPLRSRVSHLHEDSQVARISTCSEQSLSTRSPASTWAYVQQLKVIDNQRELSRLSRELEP
#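 Read-out is the fluorescence drop as BODIPY-GDP leaves Rap1B (480 nm excitation, 540 nm emission), recorded every 5 minutes over 30 minutes. Reactions held 100 nM EPAC1, 250 nM Rap1B–BODIPY-GDP and 50 uM GDP, with 6.5 mM cAMP setting full activation.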
# EPAC2 agonist = qHTS for Agonist of cAMP-regulated guanine nucleotide exchange factor 4 (EPAC2): primary screen | EPAC2 activation, biochemical qHTS; response scale: 100% = 6.5 mM cAMP response | Potency, µM (top dose mostly 154 µM), for inactives: at the highest dose activation, actives largely listed as activators | actives 0.079% (n = 360,000); note: nearly all actives have a fitted effect of over 50% in size
#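 Each well held 100 nM EPAC2, 250 nM RAP1B-BODIPY-GDP and 50 uM GDP. Fluorescence, read at 5-min intervals to 30 min, was referenced to a 6.5 mM cAMP positive control.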
# EPAC2 antag = qHTS for Antagonist of cAMP-regulated guanine nucleotide exchange factor 2 (EPAC2): primary screen. Rap guanine nucleotide exchange factor 4 (Homo sapiens), Q8WZA2. EPAC2 GEF exchange of Rap1B-BODIPY-GDP, fluorescence. Potency, µM (series often up to 114 µM), for the others: at the top dose activity, negative = inhibition, most hits filed as inhibitors. actives 0.18% (n = 360,000). AID 720708, 2013; note: % is set by controls: 0 for no effect and ±100 for the full control effect; nearly all actives have a fitted effect of over 45% in size
# EPAC1 antagonist = qHTS for Antagonist of cAMP-regulated guanine nucleotide exchange factor 3 (EPAC1): primary screen | actives 0.14% (n = 360,000) | AID 720709, 2013 | Potency, µM (series often up to 115 µM), for the others: at the highest dose activity change, negative = inhibition, usual class: inhibitors | EPAC1 GEF assay, Rap1b-BODIPY-GDP exchange fluorescence;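 note: plate controls were vehicle for no effect and positive control for full effect; nearly all actives have a fitted effect of over 50% in size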
# ERG Ets-DNA blk = qHTS for Small Molecule Inhibitors of the ERG Ets/DNA interaction | Transcriptional regulator ERG (Homo sapiens), P11308 | fluorescence polarization, His-ERG Ets domain / labelled DNA | Potency, µM (top dose mostly 76.9 µM), without a hit: at the highest dose FP activity, negative = inhibition, most hits filed as inhibitors | actives 0.028% (n = 370,000) | AID 624246, 2012; active = well fitted inhibition curve with a large enough effect in the polarisation, with a control signal flat; inconclusive = small, poorly fitted or top-dose-only effect, or effect the other way, or a change in a side signal; inactive = no such curve, though single readings can be large or run the other way; the % refers to the polarisation;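 note: polarization taken with two DNA probes labelled with fluorescein and Texas red; % of control where 0% means no effect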
#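 His-tagged ERG Ets domain (1 uM in the protein solution; 300mM KCl, 50mM Tris-HCl, 1mM EDTA, 1mM DTT, pH 7.5) received compound, then a probe mix of 5 nM fluorescein-DNA and 100nM Texas-615-DNA. Fluorescence polarization was read for both dyes.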
# * marks the source's active call; other numbers are inactive results; i = inactive; ? = inconclusive; . = no result given; [ ] = remark or other dose. The list is not random: actives were taken first. Their share in the collection is about 0.54%. Unless noted, calls come from the whole dose curve; as a rule, active = well fitted curve in the direction sought with a large enough effect; inconclusive = small, poorly fitted or top-dose-only effect, or another doubt; inactive = no such curve, though single readings can be large; an effect the other way counts as inactive or inconclusive. Potency is the fitted concentration of half-maximal effect.
SMILES,TDP1 inh,EPAC1 agonist,EPAC2 agonist,EPAC2 antag,EPAC1 antagonist,ERG Ets-DNA blk
COc1cc(F)c(S(=O)(=O)N2CCN(S(=O)(=O)c3cccc(N)c3)CC2)c(F)c1,1.5%,.,.,.,.,.
Cc1ccc(/C=C/C(=O)NCc2ccccn2)o1,14.1µM*,-0.7%,-3.5%,4.0%,-13.5%,-3.5%
CC(C)Cn1c(N)c(C(=O)NCC2CCCO2)c2nc3ccccc3nc21 (configuration not stated),-11.3%,6.6%,-2.2%,-25.4%,50.1µM*,-0.2%
O=[N+]([O-])c1cc(CN2CCCC2)c2cccnc2c1O,3.55µM*,-2.8%,4.9%,9.0%,?,6.0%
CCOC(=O)/C=C(\C)Sc1cc(=O)oc2ccccc12,4.7%,0.0%,0.0%,1.5%,0.0%,-9.4%
CCC(Oc1ccccc1)C(=O)Nc1ccccc1N1CCCC1 (configuration not stated),9.1%,8.6%,12.7%,50.1µM*,-24.7%,-0.8%
NS(=O)(=O)c1ccc(NC(=O)c2ccc3nccnc3c2)cc1,.,5.2%,-6.4%,-4.1%,14.6%,5.8%
CN1/C(=C\C=C2/SC(=S)N(CC(=O)O)C2=O)C(C)(C)c2ccccc21,5.4%,63.1µM*,112µM*,46.6%,0.6%,?
c1ccc2c3c([nH]c2c1)C(C1CCCCC1)N(Cc1ncc[nH]1)CC3 (configuration not stated),5.4%,-4.0%,5.6%,-2.1%,10.8%,-7.2%
Cc1ccc(C(=O)NCC(=O)OCC(=O)c2cccc3ccccc23)cc1,0.2%,.,.,.,.,.
CN1CCS/C1=C\C=C1/SC(=S)N(CC(=O)O)C1=O,-2.3%,22.4µM*,?,4.4%,-29.2%,24.2%
CN1CC=C2C(C#N)=C(N)C(C#N)(C#N)C(c3ccsc3)C2C1 (configuration not stated),4.8%,63.1µM*,?,-25.3%,?,-1.1%
CC(C)c1ccc(NC(=O)C[n+]2ccn(C3=C([O-])c4ccccc4C3=O)c2)cc1,50.1µM*,6.8%,1.0%,-6.2%,-6.7%,-2.2%
COc1ccc(-c2cc(C(F)F)n3ncc(C(=O)N4CCc5ccccc54)c3n2)cc1,2.8%,-15.5%,100µM*,58.9%,-17.7%,-4.4%
O=C(CNC(=O)C1CCCCC1)OCC(=O)c1ccc(-c2ccccc2)cc1,0.0%,.,.,.,.,.
COc1ccc(/C=C/C(=O)NCc2ccccn2)cc1,1.2%,-3.5%,-10.5%,7.7%,-15.8%,-0.7%
O=C1CCc2cc(Cl)c(S(=O)(=O)Nc3ccc(Cl)c(Cl)c3)cc2N1,1.2%,.,.,.,.,.
Clc1ccc(-c2cc3ccccc3nc2N2CCOCC2)cc1,.,9.1%,7.5%,56.2µM*,-27.5%,?
O=C1CCc2cc(S(=O)(=O)Nc3ccc4ccccc4c3)ccc2N1,2.3%,.,.,.,.,.
Nc1cccc2c(=O)[nH]ccc12,16.7%,.,.,.,.,.
Nn1cnnc1N/N=C/c1ccc(Cl)c([N+](=O)[O-])c1,7.0%,-10.9%,2.8%,5.5%,15.8µM*,-12.4%
COc1cccc(C2c3c(ncn(-c4ccccc4C(C)(C)C)c3=N)Oc3ccc4ccccc4c32)c1 (configuration not stated),4.4%,.,.,.,.,.
COc1ccc(-n2nc3c(=O)[nH][nH]c3cc2=O)cc1,44.7µM*,4.2%,4.6%,3.1%,-9.4%,-1.7%
CC(=O)Nc1ccc(-c2csc(NC(=O)C3CC(=O)N(c4ccc5c(c4)OCCO5)C3)n2)cc1 (configuration not stated),1.2%,-8.7%,-6.6%,11.4%,-22.7%,22.4µM*
Cc1ccc(S(=O)(=O)N2CCN(c3nc(-c4cscn4)nc4ccccc34)CC2)cc1,1.9%,.,.,.,.,.
SMILES,TDP1 inh,EPAC1 agonist,EPAC2 agonist,EPAC2 antag,EPAC1 antagonist,ERG Ets-DNA blk
O=C(Cc1ccccc1)Nc1sc2c(c1C(=O)Nc1cccc(Cl)c1)CCCC2,0.0%,.,.,.,.,.
Cc1nnc(NC(=O)CCSCCC(=O)Nc2nnc(C)s2)s1,31.6µM*,-4.9%,3.6%,-5.6%,-28.3%,-4.3%
CN1CC=C2C(C#N)=C(N)C(C#N)(C#N)C(CCc3ccccc3)C2C1 (configuration not stated),5.3%,?,50.1µM*,44.7µM*,?,-5.0%
COCCCNC1=C(Cl)C(=O)c2ccccc2C1=O,3.6%,-2.2%,1.7%,-21.4%,-3.8%,6.7%
O=C(c1cc2ncc(Br)cn2n1)N1CCN(C(=O)c2ccco2)CC1,22.4µM*,-2.9%,17.2%,-0.5%,-4.2%,8.6%
O=C1OC(c2ccccc2)=N/C1=C\C=C\c1ccco1,44.7µM*,-1.7%,6.8%,-7.2%,3.8%,-11.8%
C=CCc1cccc2cc(C(=O)Nc3ccc(CC(=O)O)cc3)c(=O)oc12,50.1µM*,-2.4%,-13.7%,-20.2%,-18.5%,9.6%
Oc1ccc2c(c1)OCC1(O)Cc3cc(O)c(O)cc3C21 (configuration not stated),-10.2%[56.1 µM],3.1%,4.7%,-6.9%,-6.9%,12.6µM*
Cc1ccc(/C=N/n2cnc3sc4c(c3c2=O)CCCC4)o1,2.1%,17.2%,21.0%,-3.2%,2.8%,.
CC(C)c1ccc(C2C3CSCC=C3C(C#N)=C(N)C2(C#N)C#N)cc1 (configuration not stated),10.1%,.,.,.,.,.
CCN1C(=O)/C(=C/C=C2/SCCN2C)SC1=S,1.0%,100µM*,35.5µM*,-3.6%,-6.2%,-1.8%
COc1ccc(CCn2c(=S)[nH]c(=O)c3nccnc32)cc1OC,0.0%,.,.,.,.,.
Cc1ccc2oc(C(=O)N3CCCCCC3)c(C)c2c1,0.0%,3.7%,9.3%,56.2µM*,6.2%,-2.4%
O=C(c1ccccc1O)N(Cc1ccccc1)Cc1ccccc1,0.9%,.,.,.,.,.
CCCCC[n+]1ccn(C2=C([O-])c3ccccc3C(=O)/C2=N\S(=O)(=O)c2ccccc2)c1,3.8%,-5.1%,-6.3%,-4.4%,-2.6%,1.6%
Cc1ccc(NS(=O)(=O)c2cc3c(cc2Cl)CCC(=O)N3)cc1Cl,0.9%,.,.,.,.,.
